Bioassay records: PubChem, Sanford-Burnham Center for Chemical Genomics
Shown are actives, neighbours in structure and some others; about 31% of the full set was active somewhere.
CYP2C19 activ – activators of human cytochrome P450 2C19; P33261; recombinant CYP2C19, luciferin-H EGE luminescence; hits give high values; 0 = fully inhibited enzyme, 1 = untreated enzyme; activation factor at 5 µM; 96,000 tested, under 10 active; AID 1025;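 active = activation factor of at least 2 at 5 µM in the primary screen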
PLAP activator – activates human placental alkaline phosphatase | P05187 | purified PLAP enzyme, luminescent substrate read-out; hits give high values | activation fold at 20 µM | actives 1.2% (n = 96,000) | AID 696; in the data active = activation fold above about 2
Target sequence (P05187 whole entry, looked up): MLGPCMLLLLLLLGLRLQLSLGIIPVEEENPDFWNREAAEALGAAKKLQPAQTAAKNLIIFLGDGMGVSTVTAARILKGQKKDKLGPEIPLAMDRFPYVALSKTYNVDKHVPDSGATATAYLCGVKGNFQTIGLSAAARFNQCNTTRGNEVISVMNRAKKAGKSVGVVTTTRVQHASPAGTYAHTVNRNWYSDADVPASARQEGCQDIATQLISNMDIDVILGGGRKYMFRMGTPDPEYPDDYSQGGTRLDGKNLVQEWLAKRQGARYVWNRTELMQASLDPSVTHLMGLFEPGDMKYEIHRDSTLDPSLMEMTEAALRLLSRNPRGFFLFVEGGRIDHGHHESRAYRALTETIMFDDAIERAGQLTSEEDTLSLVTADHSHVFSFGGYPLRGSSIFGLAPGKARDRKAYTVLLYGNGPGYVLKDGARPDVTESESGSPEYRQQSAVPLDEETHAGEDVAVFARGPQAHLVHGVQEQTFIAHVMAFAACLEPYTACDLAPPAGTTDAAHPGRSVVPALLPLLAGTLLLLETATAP
CYP2C9 inhib – blocks human cytochrome P450 2C9; actives 20% (n = 96,000); CYP2C9 Supersomes, luciferin-H conversion, luminescence; AID 777; P11712; inhibition, % at 5 µM;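 active = blocking of liver enzyme CYP2C9 beyond about 50% at 5 µM, limit read from the data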
CYP2C9 act – CYP2C9 (human) activation | P11712 | recombinant CYP2C9, luciferin-H conversion, luminescence; hits give high values; factor 1 = untreated enzyme, 0 = blocked | activation factor at 5 µM | actives 1.4% (n = 96,000) | AID 1024;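 active = activation factor of 2 or more for CYP2C9 at a 5 µM dose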
CYP2C19 inhib – inhibitors of human CYP2C19. AID 778. CYP2C19 Supersomes, luciferin-H EGE luminescence, 30 min. inhibition, % at 5 µM. actives 21% (n = 96,000). P33261;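 active = CYP2C19 inhibition above a set limit at 5 µM in the primary screen, cut at about 50% in these data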
Large screens that a line does not name were inactive.

CC(=O)c1c(C(C)=O)c(C)n(-c2ccc(C)c(NC(=O)c3ccccc3Cl)c2)c1C	none
O=C(CN1CCOCC1)Nc1ncc(Cc2ccccc2Cl)s1	PLAP activator 2
CCc1c(C)nc2ncnn2c1N1CCCC(C(=O)Nc2cc(F)ccc2C)C1 (stereo not given)	CYP2C9 inhib 85
CCOC(=O)N1CCC(NC(=O)C2CCCN(S(=O)(=O)c3cccc4nsnc34)C2)CC1 (stereo not given)	none
CCCC(CCC)C(=O)Nc1c[nH]c(=O)[nH]c1=O	none
O=C(Cc1cccc2ccccc12)N/N=C/c1ccc(Sc2nc3ccccc3s2)o1	CYP2C9 inhib 76
O=C(CSc1nnc(Cc2cccs2)n1Cc1ccco1)Nc1ccc(Br)cc1	CYP2C9 inhib 93, CYP2C19 inhib 89
N/C(=N\OC(=O)c1ccc(Cl)cc1)c1nonc1N	none
CCOC(=O)N1CCN(CC(O)c2ccc3cc[nH]c3c2)CC1 (stereo not given)	CYP2C19 inhib 96
Cc1ccc(C)c(S(=O)(=O)NCCOc2nc(NC(C)C)nc(NC(C)C)n2)c1	CYP2C9 inhib 59, CYP2C19 inhib 78
Cc1cc(C(=O)OCC(=O)NCCc2ccccc2)c(C)o1	CYP2C9 inhib 87.6, CYP2C19 inhib 76.0
CCN1CCN(Cc2nc(N)nc(Nc3ccc(C)c(C)c3)n2)CC1	none
CN(C)c1nc(NCc2ccccc2)nc(SCC(=O)Nc2ccc(Cl)c(Cl)c2)n1	CYP2C9 inhib 86
CC(C)C(OC(=O)c1nsc(Cl)c1Cl)C(=O)NCc1ccc2c(c1)OCO2 (stereo not given)	CYP2C9 inhib 65.4
O=C(CCSc1nc(-c2ccc3c(c2)OCO3)cc(C(F)(F)F)n1)NCc1ccco1	CYP2C9 inhib 65.2, CYP2C19 inhib 69.1
CCCOC(=O)CSC1=C(C#N)C(c2ccccc2OCC)C(C#N)C(=O)N1 (stereo not given)	CYP2C9 inhib 66.8
CC(C)(C)OC(=O)N1CCNc2ccccc2C1	none
COCCNC(=O)c1ccc2ccccc2n1	none
COC(CNC(=O)c1cc(C(=O)c2c(-c3c(Cl)cccc3Cl)noc2C)c[nH]1)OC	none
COc1ccc(-c2noc(CSc3nc4ccccc4c(=O)n3-c3ccc(C)cc3)n2)cc1	CYP2C9 inhib 66, CYP2C19 inhib 63
CCOC(=O)C1=C(CC)NC2=C(C(=O)CCC2)C1c1ccc(OC)c(OC)c1 (stereo not given)	CYP2C19 inhib 50.1
O=C(Nc1ccccc1Oc1ccccc1)c1cnccn1	none
C=CCSc1nnc2nc3c(nn12)c1cc(C)ccc1n3CC=C	CYP2C9 inhib 56
COCCNC(=O)c1ccc(NS(=O)(=O)c2cc(C)ccc2C)cc1	none
COC(=O)CCC(NC(=O)OCc1ccccc1)C(=O)NC(CC(C)C)C(=O)OC (stereo not given)	CYP2C9 inhib 68
Cc1cccc(N2CCN(C(=O)c3ccc(Cl)c(S(=O)(=O)NCc4ccco4)c3)CC2)c1C	CYP2C9 inhib 76
Cc1nc2sc3c(c2c(=O)o1)CCCC3	none
CC(C)(C)C(=O)Nc1ccccc1C(=O)Nc1cc(Cl)ccc1Cl	CYP2C9 inhib 61
N#C/C(=C\C1CC=CCC1)c1nc2ccccc2[nH]1 (stereo not given)	none
COc1ccc(OC)c(S(=O)(=O)n2nnc3ccccc32)c1	CYP2C19 inhib 59
O=S1(=O)CCN2C(Cc3ccc(SC(F)F)cc3)=CSC2=N1	none
O=C(c1ccccc1C(=O)N1CCN(c2ccccc2)CC1)N1CCN(c2ccccc2)CC1	CYP2C9 inhib 70.4
O=C(NCC(c1cccnc1)N1CCN(c2ccccc2F)CC1)c1ccccc1 (stereo not given)	CYP2C19 inhib 52
CCCN1CCC(N(C)CCc2ccc(OC)c(OC)c2)CC1	none
CC12CCC(C(=O)NCc3ccc(Cl)cc3)(OC1=O)C2(C)C (stereo not given)	CYP2C19 inhib 84
O=C(NCC(c1cccnc1)N1CCN(c2ccccc2)CC1)C1CCCCC1 (stereo not given)	none
COc1ccc(-c2nnc(NC(=O)c3cc(Cl)ccc3Cl)o2)cc1	none
OCCSc1nc2ccccc2n1CCOc1ccccc1	CYP2C9 inhib 78, CYP2C19 inhib 91
Cc1noc(C)c1S(=O)(=O)N(CC(=O)N1CCCCCC1)c1ccc(C(C)C)cc1	CYP2C9 inhib 77, CYP2C19 inhib 72
Cc1cccc(C)c1OCC(=O)N=Nc1c(O)[nH]c2ccc(Br)cc12	CYP2C9 inhib 88
